Experimental data reported in PMC5540273 (PLoS ONE, 2017).

Assays:
Details in all cases: concentration: 1 μM, replicates: in singlicate; n = 1
PHKG1 = tested on: PHKG1
PHKG2 = tested on: PHKG2
PIK3C2B = tested on: PIK3C2B
PIK3C2G = tested on: PIK3C2G
PIK3CA = tested on: PIK3CA
PIK3CB = tested on: PIK3CB
PIK3CD = tested on: PIK3CD
PIK3CG = tested on: PIK3CG
PIK4CB = tested on: T1, PIK4CB
T1 construct: gene PI4KB

PIKFYVE = tested on: PIKFYVE
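Further: KINOMEscan kinase panel screen.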

Row | SMILES | %Inh (PHKG1) | %Inh (PHKG2) | %Inh (PIK3C2B) | %Inh (PIK3C2G) | %Inh (PIK3CA) | %Inh (PIK3CB) | %Inh (PIK3CD) | %Inh (PIK3CG) | %Inh (PIK4CB) | %Inh (PIKFYVE)
1 | CN(C)CCN(C)C(=O)c1cc(-c2ccncc2)c(-c2ccc(Cl)c(O)c2)o1.Cl.Cl [SB-710397] | 0% | 0% | 0% | 0% | 0% | 18% | 40% | 0% | 7% | 47%
2 | O=C(Nc1ccc2c(c1)OCO2)NC1CCN(c2ccnc(Nc3ccc(F)cc3)n2)C1 (centres unmarked) [GSK1379724] | 0% | 0% | 0% | 0% | 0% | 0% | 10% | 0% | 39% | 0%
3 | CCn1c(-c2ccccn2)nc2cnccc21 [SB-736398] | 0% | 0% | 0% | 0% | 0% | 18% | 5% | 0% | 0% | 32%
4 | COc1cc(Nc2nccc(N3CCC(NC(=O)Nc4cc(C)ccc4C)C3)n2)cc(OC)c1OC (centres unmarked) [GSK1379762] | 3% | 0% | 0% | 0% | 0% | 0% | 39% | 0% | 15% | 0%
5 | Clc1cc(Cl)cc(Nc2ccnc(Nc3cc(Cl)cc(Cl)c3)n2)c1 [GSK175726] | 0% | 0% | 6% | 0% | 5% | 40% | 38% | 3% | 0% | 1%
6 | Cc1c(Cn2ccn3c(=O)cc(N4CCOCC4)nc23)cccc1C(F)(F)F [GSK2289044] | 0% | 10% | 20% | 6% | 21% | 100% | 92% | 29% | 0% | 0%
7 | CS(=O)(=O)c1ccc(-c2nc3n(c2-c2ccncc2)CCC3)cc1 [SKF-105942] | 3% | 0% | 0% | 0% | 0% | 0% | 0% | 0% | 100% | 0%
8 | COc1ccc(CNC(=O)NC2CCN(c3ccnc(Nc4cc(OC)c(OC)c(OC)c4)n3)C2)cc1 (centres unmarked) [GSK1379748] | 0% | 31% | 0% | 0% | 0% | 0% | 3% | 0% | 46% | 6%
9 | Cc1ccc(NC(=O)Nc2cc(C(C)(C)C)nn2-c2ccccc2)cc1 [GSK1014915] | 4% | 0% | 0% | 0% | 0% | 0% | 0% | 0% | 4% | 0%
10 | CCCc1ccc(S(=O)(=O)NC2CCN(c3ccnc(Nc4ccc(F)cc4)n3)C2)cc1 (centres unmarked) [GSK1379715] | 0% | 0% | 0% | 0% | 0% | 0% | 34% | 0% | 0% | 0%
11 | CN1C(=O)C(Nc2ccc(Cl)c(C(=O)O)c2)=C(c2ccc(Cl)cc2)C1=O [SB-404290] | 0% | 0% | 34% | 20% | 7% | 0% | 0% | 23% | 16% | 13%
12 | COc1cc2nccc(Nc3ccc(NC(=O)c4ccc(C)cc4)c(O)c3)c2cc1OC.Cl [GW440132] | 15% | 0% | 100% | 0% | 100% | 0% | 0% | 100% | 0% | 0%
13 | Cc1cc(-c2ccc3c(c2)CC[C@@H](N[C@@H](C)c2ccccc2)C3)cnc1N.Cl [GW412617] | 21% | 3% | 0% | 0% | 1% | 0% | 0% | 0% | 1% | 0%
14 | COc1ccccc1-c1ccc2c(NC(=O)C3CC3)n[nH]c2n1 [SB-711239] | 1% | 0% | 0% | 45% | 0% | 25% | 23% | 0% | 0% | 17%
15 | COc1cccc(NC(=O)NC2CCN(c3ccnc(Nc4ccc(F)cc4)n3)C2)c1 (centres unmarked) [GSK1379721] | 0% | 0% | 11% | 0% | 3% | 0% | 0% | 13% | 0% | 31%
16 | COc1ccc(Nc2nccc(-c3cccc(NC(=O)c4cc5cc(F)ccc5[nH]4)c3)n2)cc1 [GSK1229782] | 19% | 0% | 0% | 0% | 0% | 0% | 0% | 2% | 0% | 6%
17 | Cc1csc(-c2nc(Nc3ccncc3)c3ccccc3n2)n1 [GW869640] | 14% | 1% | 37% | 31% | 13% | 50% | 26% | 30% | 57% | 78%
